According to PubChem BioAssay:
The source made the active and inactive calls.

Experiments:
[1] = binders of probe aFSTL3 on microarray, primary screen, stem cell growth factor project, biochemical, small-molecule microarray, fluorescence 635/667 (AID 1064); details: higher = more signal;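 further: measures binding of the biotinylated anti-FSTL3 antibody to printed compounds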
[2] = binders from COS7 lysate, DM2A8 probe, primary screen, torsin A project, cell lysate, small-molecule microarray, fluorescence 635/667 (AID 1065); details: higher = more signal, COS7 lysate expressing mutant human TOR1A
[3] = binders of probe aFGF2 on microarray, primary screen, stem cell growth factor project, biochemical, small-molecule microarray, fluorescence 635/667 (AID 1067); details: higher = more signal;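 further: measures binding of biotinylated aFGF2 protein to printed compounds on slides; z-score merges feature fluorescence and signal-to-noise across triplicate slides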
[4] = binders of probe aFGF10 on microarray, primary screen, stem cell growth factor project, biochemical, small-molecule microarray, fluorescence 635/667 (AID 1071); details: higher = more signal;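 further: score merges 667 nm spot intensity and signal to noise from triplicate slides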
[5] = biological target: Neurogenic locus notch homolog protein 2 (Homo sapiens) (UniProt Q04721); assay: Notch2 binders on small-molecule microarrays, primary screen, biochemical, small-molecule microarray, 635 nm fluorescence, stem cell growth factors (AID 1073); details: Notch2 binding, higher = more signal
Neurogenic locus notch homolog protein 2 (Homo sapiens), sequence (Q04721 whole entry, looked up, canonical isoform): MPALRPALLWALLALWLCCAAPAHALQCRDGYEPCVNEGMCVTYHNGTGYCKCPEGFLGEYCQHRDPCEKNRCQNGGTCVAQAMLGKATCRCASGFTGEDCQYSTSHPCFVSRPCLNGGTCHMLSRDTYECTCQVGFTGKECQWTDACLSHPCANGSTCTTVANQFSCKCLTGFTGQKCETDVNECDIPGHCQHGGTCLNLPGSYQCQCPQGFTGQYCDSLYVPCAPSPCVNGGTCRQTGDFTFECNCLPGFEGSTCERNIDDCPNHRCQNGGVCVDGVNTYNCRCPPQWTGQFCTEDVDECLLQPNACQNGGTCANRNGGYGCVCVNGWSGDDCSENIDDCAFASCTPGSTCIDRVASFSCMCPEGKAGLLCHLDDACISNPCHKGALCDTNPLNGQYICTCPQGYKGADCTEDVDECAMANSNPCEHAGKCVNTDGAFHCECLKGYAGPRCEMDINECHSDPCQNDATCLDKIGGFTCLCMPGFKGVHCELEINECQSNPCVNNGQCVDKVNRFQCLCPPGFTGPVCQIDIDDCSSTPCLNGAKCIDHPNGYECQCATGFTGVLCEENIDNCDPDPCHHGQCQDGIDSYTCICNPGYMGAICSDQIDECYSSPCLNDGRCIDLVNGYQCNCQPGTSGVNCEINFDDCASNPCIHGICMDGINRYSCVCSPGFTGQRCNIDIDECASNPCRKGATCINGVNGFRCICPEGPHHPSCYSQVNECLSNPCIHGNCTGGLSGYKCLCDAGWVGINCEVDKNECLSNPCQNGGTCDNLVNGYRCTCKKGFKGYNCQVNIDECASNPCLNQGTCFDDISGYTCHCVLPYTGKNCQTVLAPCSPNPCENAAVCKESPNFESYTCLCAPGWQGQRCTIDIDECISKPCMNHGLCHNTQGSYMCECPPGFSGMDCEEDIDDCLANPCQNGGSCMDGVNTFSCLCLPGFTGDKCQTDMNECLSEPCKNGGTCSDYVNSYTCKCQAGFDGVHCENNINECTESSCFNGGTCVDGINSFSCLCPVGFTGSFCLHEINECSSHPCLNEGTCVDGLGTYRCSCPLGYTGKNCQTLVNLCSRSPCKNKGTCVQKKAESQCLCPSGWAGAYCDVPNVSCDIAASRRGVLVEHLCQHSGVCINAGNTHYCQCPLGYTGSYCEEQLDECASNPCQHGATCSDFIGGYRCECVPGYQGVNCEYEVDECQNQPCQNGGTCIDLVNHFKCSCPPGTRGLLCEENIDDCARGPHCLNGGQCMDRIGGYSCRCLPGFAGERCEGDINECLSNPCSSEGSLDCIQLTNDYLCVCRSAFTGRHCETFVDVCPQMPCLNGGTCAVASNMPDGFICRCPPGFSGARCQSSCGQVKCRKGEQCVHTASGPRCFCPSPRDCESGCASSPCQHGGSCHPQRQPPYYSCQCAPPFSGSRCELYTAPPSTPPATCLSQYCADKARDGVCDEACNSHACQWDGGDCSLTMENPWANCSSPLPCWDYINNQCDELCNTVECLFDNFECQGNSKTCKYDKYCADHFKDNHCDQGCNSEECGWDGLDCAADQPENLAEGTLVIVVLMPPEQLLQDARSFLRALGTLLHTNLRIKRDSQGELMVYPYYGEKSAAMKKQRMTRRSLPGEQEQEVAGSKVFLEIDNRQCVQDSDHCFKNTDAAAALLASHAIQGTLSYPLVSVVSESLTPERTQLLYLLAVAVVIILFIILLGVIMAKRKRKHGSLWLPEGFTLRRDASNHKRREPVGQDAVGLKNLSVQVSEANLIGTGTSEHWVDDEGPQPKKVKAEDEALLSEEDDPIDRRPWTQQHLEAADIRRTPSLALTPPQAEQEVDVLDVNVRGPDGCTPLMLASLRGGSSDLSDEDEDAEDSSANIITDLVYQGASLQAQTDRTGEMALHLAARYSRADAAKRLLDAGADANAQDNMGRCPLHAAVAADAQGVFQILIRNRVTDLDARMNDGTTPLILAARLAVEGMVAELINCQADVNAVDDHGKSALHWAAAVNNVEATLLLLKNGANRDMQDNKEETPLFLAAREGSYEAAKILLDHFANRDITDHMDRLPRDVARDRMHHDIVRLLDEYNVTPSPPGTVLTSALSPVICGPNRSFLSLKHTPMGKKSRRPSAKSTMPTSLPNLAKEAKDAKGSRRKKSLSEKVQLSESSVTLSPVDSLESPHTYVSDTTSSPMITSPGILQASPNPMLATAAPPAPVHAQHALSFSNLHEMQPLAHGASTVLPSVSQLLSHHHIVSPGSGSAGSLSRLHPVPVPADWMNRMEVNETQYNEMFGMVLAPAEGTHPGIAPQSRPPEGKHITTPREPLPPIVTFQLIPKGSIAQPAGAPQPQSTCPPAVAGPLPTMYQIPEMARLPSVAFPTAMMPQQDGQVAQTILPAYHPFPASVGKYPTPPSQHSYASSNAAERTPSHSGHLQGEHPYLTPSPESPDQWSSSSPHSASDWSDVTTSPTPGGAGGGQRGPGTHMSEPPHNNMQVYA

[6] = biological target: Pro-neuregulin-1, membrane-bound isoform (Homo sapiens) (UniProt Q02297); assay: NRG1 binders on small-molecule microarrays, primary screen, psychiatric disease protein project, biochemical, small-molecule microarray, fluorescence 635/667 (AID 1075); details: NRG1 binding, 635 nm fluorescence, higher = more signal;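 further: score combines 667 nm spot fluorescence with signal to noise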
Pro-neuregulin-1, membrane-bound isoform (Homo sapiens), sequence (Q02297 whole entry, looked up, the tested form may be a part, canonical isoform): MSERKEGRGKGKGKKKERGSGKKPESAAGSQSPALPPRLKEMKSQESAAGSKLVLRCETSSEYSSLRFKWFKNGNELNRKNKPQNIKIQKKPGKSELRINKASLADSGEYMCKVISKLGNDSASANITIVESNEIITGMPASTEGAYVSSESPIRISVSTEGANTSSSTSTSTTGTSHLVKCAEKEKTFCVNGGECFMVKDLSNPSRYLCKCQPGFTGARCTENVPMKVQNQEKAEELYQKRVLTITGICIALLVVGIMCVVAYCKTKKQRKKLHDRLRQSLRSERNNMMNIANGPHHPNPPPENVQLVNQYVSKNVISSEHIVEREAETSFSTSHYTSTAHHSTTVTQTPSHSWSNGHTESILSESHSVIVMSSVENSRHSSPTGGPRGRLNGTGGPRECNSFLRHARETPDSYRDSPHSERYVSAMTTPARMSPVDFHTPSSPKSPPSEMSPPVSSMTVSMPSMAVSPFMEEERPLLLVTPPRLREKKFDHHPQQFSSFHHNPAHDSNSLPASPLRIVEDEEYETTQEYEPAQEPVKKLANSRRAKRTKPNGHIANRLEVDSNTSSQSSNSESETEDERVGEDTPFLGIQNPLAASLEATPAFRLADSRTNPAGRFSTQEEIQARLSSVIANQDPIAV

[7] = tested on: Neuregulin-1 EGF-like domain; assay: binders of neuregulin-1 EGF-like domain, primary screen, biochemical, small-molecule microarray, 635 nm fluorescence (AID 1081); details: small-molecule microarray binding, higher = more signal;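 further: binding of the protein to compounds printed on small-molecule microarray slides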
[8] = FRG1 promoter luciferase signal modulators, primary screen, FRG1 inhibition for FSHD, cell-based, C2C12 myotubes, firefly/Renilla luciferase, luminescence (AID 1084); details: higher = more signal, called active from +8 up or from −8 down
[9] = binders of probe aFST on microarray, primary screen, stem cell growth factor project, biochemical, small-molecule microarray, fluorescence 635/667 (AID 1086); details: higher = more signal;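 further: score merges 667 nm fluorescence with signal-to-noise of each printed compound spot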
[10] = binders of probe aHhip on microarray, primary screen, stem cell growth factor project, biochemical, small-molecule microarray, fluorescence 635/667 (AID 1087); details: higher = more signal;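 further: score merges spot fluorescence at 667nm with spot signal to noise ratio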
[11] = tested on: PRMT1 (protein arginine N-methyltransferase 1); assay: PRMT1 binders on small-molecule microarrays, primary screen, biochemical, small-molecule microarray, 635 nm fluorescence (AID 1088); details: small-molecule microarray binding, higher = more signal;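 further: binding of Prmt1 protein to compounds spotted on small-molecule microarray slides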
[12] = yeast growth modulation, basal conditions, primary screen, YJM789 clinical isolate, OD600, 24 h (AID 1089);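 further: growth of clinical yeast isolate S. cerevisiae YJM 789 seeded 1000 cells per well; test concentration not given here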; details: S. cerevisiae YJM789 growth, higher = more signal, called active from +8 up or from −8 down
[13] = fission yeast growth modulation, primary screen, strain 972, OD600, 24 h, no modulator (AID 1090);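 further: basal condition with compound alone and no growth modifier present; test concentration not given here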; details: S. pombe 972 growth, higher = more signal, called active from +8 up or from −8 down
[14] = S. cerevisiae growth modulation with rapamycin, primary screen, strain BY4716, OD600, 96 h (AID 1091); details: higher = more signal, called active from +8 up or from −8 down; further: test concentration not given here
[15] = biological target: Torsin-1A-interacting protein 2 (Homo sapiens) (UniProt Q8NFQ8); assay: LULL1 binders on small-molecule microarray, primary screen, cell lysate, human LULL1 lysate, 635/667 nm fluorescence (AID 1092); details: hLULL1 lysate binding, 635 nm fluorescence, higher = more signal;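 further: probe is lysate of COS7 cells overexpressing human LULL1; score merges per-feature 667 nm fluorescence with signal-to-noise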
Torsin-1A-interacting protein 2 (Homo sapiens), sequence (Q8NFQ8 whole entry, looked up): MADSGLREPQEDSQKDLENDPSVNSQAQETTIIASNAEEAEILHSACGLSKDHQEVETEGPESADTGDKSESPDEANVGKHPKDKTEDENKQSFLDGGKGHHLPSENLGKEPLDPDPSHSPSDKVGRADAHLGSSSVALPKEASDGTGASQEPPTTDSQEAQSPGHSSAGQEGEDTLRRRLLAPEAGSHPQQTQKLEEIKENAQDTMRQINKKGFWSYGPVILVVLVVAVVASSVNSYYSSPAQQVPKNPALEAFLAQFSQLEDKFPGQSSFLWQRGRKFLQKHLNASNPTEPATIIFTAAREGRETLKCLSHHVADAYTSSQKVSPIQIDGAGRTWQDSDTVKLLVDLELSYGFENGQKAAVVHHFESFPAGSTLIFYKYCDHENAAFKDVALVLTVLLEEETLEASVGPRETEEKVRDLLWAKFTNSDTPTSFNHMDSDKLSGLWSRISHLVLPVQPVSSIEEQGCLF

[16] = E. coli growth modulation, two-sided OD650, primary screen, E. coli filamentation project, strain DRC41, 24 h (AID 1093); details: OD650, 24 h, higher = more signal, called active from +8 up or from −8 down;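 further: MC1000 strain lacking acrAB efflux and sulA so SOS filamentation is blocked; test concentration not given here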
[17] = small-molecule microarray binders of probe aLefty2, primary screen, biochemical, biotinylated probe, 635/667 nm fluorescence (AID 1094); details: higher = more signal;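 further: score merges spot fluorescence near 667 nm with spot signal-to-noise ratio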
[18] = tested on: Noggin (protein binding on small-molecule microarray); assay: Noggin binders on small-molecule microarray, primary screen, biochemical, 635/667 nm fluorescence (AID 1095); details: 635 nm fluorescence, higher = more signal;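 further: score merges 667 nm feature fluorescence with signal to noise over triplicate slides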
[19] = biological target: Neurogenic locus notch homolog protein 3 (Homo sapiens) (UniProt Q9UM47); assay: NOTCH3 binders on small-molecule microarray, primary screen, biochemical, 635/667 nm fluorescence (AID 1096); details: NOTCH3 binding, 635 nm fluorescence, higher = more signal
[20] = small-molecule microarray binders of probe aEGFR, primary screen, biochemical, biotinylated probe, 635/667 nm fluorescence (AID 1097); details: higher = more signal;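 further: probe is a biotinylated anti-EGFR antibody binding compounds printed on slides; score combines fluorescence near 667 nm and signal to noise of each spot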

| SMILES | composite z-score [1] | composite z-score [2] | composite z-score [3] | composite z-score [4] | composite z-score [5] | composite z-score [6] | composite z-score [7] | z-score [8] | composite z-score [9] | composite z-score [10] | composite z-score [11] | z-score [12] | z-score [13] | z-score [14] | composite z-score [15] | z-score [16] | composite z-score [17] | composite z-score [18] | composite z-score [19] | composite z-score [20] |
| --- | --- | --- | --- | --- | --- | --- | --- | --- | --- | --- | --- | --- | --- | --- | --- | --- | --- | --- | --- | --- |
| CC(CCN1CCc2nc(-c3ccccc3)c(-c3ccccc3)cc2C1)=NO[C@@H](C)c1cn([C@H](CO)Cc2ccccc2)nn1 | -0.261 | 0.608 | -0.143 | -0.0983 | -0.674 | 0.424 | 0.124 | -0.54 (inactive) | 0.0854 | -0.189 | 0.747 | -2.46 (inactive) | -2.24 (inactive) | -4.45 (inactive) | 0.272 | -0.966 (inactive) | -0.037 | 0.549 | -0.474 | -0.0172 |
| CC(C)OC(=O)C=C1C[C@@H](c2ccc(C#N)cc2)O[C@@H](c2ccc(C#N)cc2)O1 | -0.475 | 0.334 | 0.235 | 1.01 | 1.68 | 1.64 | 1.21 | 0.0509 (inactive) | 1.58 | 0.233 | 1.55 | 0.149 (inactive) | -2.93 (inactive) | 1.01 (inactive) | 3.36 | 0.554 (inactive) | 0.314 | 0.747 | 1.06 | 0.11 |
| CC(C)NC(=O)[C@@]1(c2ccc([N+](=O)[O-])cc2)CC(=O)N(CC23CC4CC(CC(C4)C2)C3)[C@@H]1c1ccc(CO)cc1I | 0.765 | 0.0289 | 0.11 | 0.252 | 0.931 | 0.607 | 0.964 | -3.71 (inactive) | 0.481 | -0.0645 | 1.52 | 0.151 (inactive) | 0.168 (inactive) | 5.83 (inactive) | 2.53 | -0.525 (inactive) | 0.448 | 0.176 | 0.341 | 0.0743 |
| CCOC(=O)[C@H](CC(C)C)NC(=O)CCC1CC(OC(=O)NCc2cccc3ccccc23)CC2(CCCC(COC(=O)NCCc3ccccc3OC)O2)O1 (stereo not given in full) | -0.414 | 0.301 | -0.108 | 0.433 | 1.14 | 0.174 | 0.882 | 0.0171 (inactive) | 0.402 | -0.134 | 1.28 | -0.133 (inactive) | -0.0584 (inactive) | 0.407 (inactive) | 2.96 | -0.197 (inactive) | -0.0505 | 0.686 | 0.957 | -0.0304 |
| Cc1cc2c(c(=O)o1)[C@H](O)[C@H]1O[C@H]1C2=O | 0.0331 | 0.357 | -0.175 | 0.118 | 0.749 | -0.262 | 0.12 | -0.924 (inactive) | -0.0853 | -0.0994 | 0.527 | 0.228 (inactive) | -4.24 (inactive) | -0.643 (inactive) | -0.186 | -1.02 (inactive) | -0.0569 | 0.651 | 0.312 | -0.0007 |
| O=C1[C@H]2[C@H]3[C@H](O)[C@H](O)CC(=NOCc4ccccc4)[C@@H]3CC[C@H]2C(=O)N1Cc1ccccc1 | -0.226 | 0.304 | -0.125 | 0.264 | 0.758 | -0.0975 | 0.272 | 0.341 (inactive) | 0.281 | -0.0672 | 0.0044 | -0.132 (inactive) | -0.176 (inactive) | -1.41 (inactive) | 0.577 | 0.263 (inactive) | -0.21 | 0.656 | 0.797 | -0.0828 |
| COC(=O)CC=C[C@H](C)[C@H](CO)NS(=O)(=O)c1ccc(C)cc1 | -0.634 | 0.0049 | -0.163 | 0.476 | 0.24 | -0.0696 | 0.629 | -0.599 (inactive) | 0.12 | -0.132 | 0.562 | -0.0524 (inactive) | -0.256 (inactive) | -0.142 (inactive) | 0.368 | -0.518 (inactive) | -0.243 | 0.504 | 0.506 | -0.0953 |
| C[C@H](c1ccccc1)N1C(=O)[C@H]2[C@@H]3C(=CC[C@H]2C1=O)C(=O)[C@H]1O[C@H]1[C@H]3O | -0.518 | 0.34 | -0.135 | 0.134 | 0.582 | -0.198 | -0.133 | 14.4 (active) | 0.128 | -0.289 | -0.511 | 0.389 (inactive) | -1.84 (inactive) | 0.292 (inactive) | -0.597 | -0.295 (inactive) | -0.0305 | 0.447 | 0.172 | -0.138 |
| COCCCNC(=O)[C@]1(Cc2ccccc2)N=C(c2ccc(OCCCO)cc2)O[C@@H]1c1ccccc1 | 0.206 | -0.0225 | -0.01 | 0.791 | 0.967 | 1.54 | 1.04 | -1.33 (inactive) | 0.584 | -0.0645 | 1.44 | -1 (inactive) | -1.32 (inactive) | -1.41 (inactive) | 3.61 | -0.806 (inactive) | 0.0814 | 0.468 | 0.129 | -0.0594 |
| O=C(NN=C1C[C@@H](O)[C@@H](O)[C@@H]2[C@@H]3C(=O)N(c4ccc(F)cc4F)C(=O)[C@@H]3CC[C@@H]12)OCc1ccccc1 | -0.105 | 0.361 | -0.0845 | 0.215 | 0.283 | 0.113 | -0.882 | 0.228 (inactive) | 0.51 | -0.0672 | -0.127 | 0.615 (inactive) | 0.664 (inactive) | -0.442 (inactive) | 1.03 | 0.203 (inactive) | -0.11 | -0.0944 | 0.57 | -0.0616 |
